Screening data as filed in PubChem.
Peg3 promoter: Peg3 promoter-driven luciferase inhibitors, primary screen, cell-based, HeLa, luciferase luminescence. HeLa PEG-Prom luciferase reporter, overnight. inhibition, % at 20 µM. hit rate 1.7% among 360,000. AID 588405, 2011;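 active means inhibition of at least 50% at 20 µM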
TWEAK Fn14 block: inhibitors of TWEAK-Fn14 signaling, primary screen, luciferase reporter cells, uHTS; TWEAK-stimulated Fn14 reporter cells, luciferase luminescence, 8 h; inhibition, % at 10 µM; hit rate 2% among 360,000; AID 1159606, 2016; in the data active means inhibition above about 50%
Shn3 inh set2: reduction of Shn3 3'UTR firefly luciferase signal, primary screen, Schnurri-3 inhibitor project, cell-based, Clone20 osteoblasts, set 2; inhibition, % at 12.5 µM; Clone20 osteoblast Shn3 3'UTR firefly luciferase, 24 h; hit rate 0.52% among 360,000; AID 588674, 2011;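 active means mean inhibition of at least 75% with every replicate also reaching 75%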;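 further: 0% = median of neutral control wells and 100% = pilot-screen positive control compound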
LMP1 NFkB inh: EBV LMP1-driven NF-kappaB luciferase reporter inhibitors, primary screen, cell-based, luminescence, single point; LMP1-induced NF-kappaB luciferase reporter cells; inhibition, % at 12.5 µM; hit rate 0.69% among 350,000; AID 504558, 2011; in the data active means inhibition above about 41%;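 further: 0% = neutral control wells and 100% = reference inhibitor control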
TROY signal inh: inhibitors of TROY-driven NF-kB signaling, primary screen, Q293 LMP1-TROYcd cells, NF-kB luciferase, uHTS | hit rate 0.98% among 360,000 | Q293 LMP1-TROYcd NF-kB luciferase reporter, 4 h | AID 1347056, 2019 | inhibition, % at 10 µM;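 active means compounds whose plate-normalised and pattern-corrected inhibition of the luciferase reporter signal at the single screening dose is 50% or more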
MITF TRPM1 inh: inhibitors of MITF-dependent TRPM1 promoter reporter, primary screen, cell-based, SK-MEL-5, single point, luciferase; inhibition, % at 12.5 µM; hit rate 0.83% among 330,000; SK-MEL-5 TRPM1 promoter luciferase, 24 h; AID 488899, 2010;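 active means mean inhibition across replicates of 60% or more, whatever share of single replicates reaches that level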
* hit, by the source's call; ? = inconclusive; / = no result given. Shown are actives, neighbours in structure and some others; about 4.1% of the full set was active somewhere.

SMILES	Peg3 promoter	TWEAK Fn14 block	Shn3 inh set2	LMP1 NFkB inh	TROY signal inh	MITF TRPM1 inh
Cc1ccc(/C=C/C(=O)c2c(C)nc3ccccn23)cc1	-235	52*	9	-17	-35	-10
CCOc1ccc(C(C)=O)cc1COc1cccnc1[N+](=O)[O-]	19	39	1	51*	60*	17
O=C(C[C@H]1C[C@H](C(=O)N2CCOCC2)[C@@]2(CCC3CCCC3)c3[nH]c4cc(-c5ccco5)ccc4c3CCN2C1=O)NCc1ccco1	46	29	5	19	1	11
O=C(OCn1nnc2ccccc2c1=O)c1ccc(F)c(S(=O)(=O)N2CCOCC2)c1	3	2	5	-3	-5	/
CCc1ccc(C(=O)CN(C#N)c2nc(C)cc(C)n2)cc1	18	62*	6	-14	7	-5
Cc1ccc(-n2cc(CN3CCC(CO)(Cc4cccc(C(F)(F)F)c4)CC3)cn2)cc1	108*	6	58	6	4	43
O=[N+]([O-])c1ccc(/C=N/Nc2ncccc2[N+](=O)[O-])s1	-60	11	-26	-26	-21	9
Oc1ccc(-c2csc(Nc3cccc4ccccc34)n2)cc1O	-6	16	87*	-4	26	-10
Cc1cc(C)c(C#N)c(SCc2nnc(-c3ccccc3)o2)n1	38	100*	60	59*	90*	77*
Nc1c(NC(=O)CC[n+]2ccccc2)cccc1[N+](=O)[O-]	8	52*	-5	2	46	6
CCCN(CC1CC1)C(=S)NC(=O)c1cc(Br)ccc1Cl	9	-9	9	7	-1	-1
COc1ccc(CN2CCN(CCC(C)C)C(CCO)C2)cc1Cn1cncn1 (centres undefined)	17	15	-50	-3	2	2
Cc1ccc(C)c(S(=O)(=O)N2CCN(C(=O)c3ccc(C)s3)CC2)c1	21	-15	4	45*	1	4
NC(c1csc(NC(=O)Nc2cccc(Cl)c2)n1)C1CCCCC1 (centres undefined)	92*	-4	37	/	1	/
CC(C)(C)c1ccc(C(=O)NCCC(=O)Nc2ccc3c(c2)OCCO3)cc1	-12	67*	-3	10	65*	-11
CCc1ccc(-c2cn3c(n2)SCC3)cc1	-287	-11	-79	-32	-17	-67
CC(C(=O)Nc1nccs1)N1C(=O)c2ccccc2S1(=O)=O (centres undefined)	3	-1	-11	1	10	2
COc1ccc(S(=O)(=O)N2CCCCC2)cc1NC(=O)c1ccc([N+](=O)[O-])o1	42	28	34	-10	-10	85*
Cc1cc(N=Cc2c(O)n(-c3ccc4c(c3)OCO4)c(=O)c3ccccc23)ccn1	8	-3	40	-2	-19	75*
Cc1nc(SCC(=O)Nc2cccc(Cl)c2)n[nH]1	7	9	-4	-6	12	-3
CN(CC(=O)Nc1cccc(F)c1)C(=O)c1ccccc1OCC(=O)Nc1cccc(C(F)(F)F)c1	15	21	55	7	9	14
C#CC(CC)(CC)NC(=O)c1cc(S(=O)(=O)N2CCCCC2)ccc1N1CCOCC1	4	1	17	0	-10	-1
O=C(NNc1nc2ccc(F)cc2s1)c1cccc(F)c1	-56	-7	0	5	-1	2
O=C1C(SCCO)=C(SCCO)C(=O)c2ccccc21	100*	76*	93*	59*	32	111*
C/C(=N\NC(=O)c1ccccc1-n1cccc1)c1ccccn1	39	-93	93*	8	-11	/
SMILES	Peg3 promoter	TWEAK Fn14 block	Shn3 inh set2	LMP1 NFkB inh	TROY signal inh	MITF TRPM1 inh
O=C(Nc1cccc(F)c1)C1CC(=O)N(c2ccc(Br)cc2)C1 (centres undefined)	19	-2	-1	-8	0	2
Cc1ccc(N(C(=O)c2csnn2)C(C(=O)NC2CCCCC2)c2ccco2)cc1 (centres undefined)	8	0	2	-13	-3	8
CSCCC(NC(=O)c1ccccc1Cl)C(=O)Nc1ccncc1 (centres undefined)	8	-2	11	0	11	-6
COc1cccc(N2CCN(c3ncnc4c3cnn4-c3ccc(C)cc3C)CC2)c1	102*	106*	91*	40	80*	68*
CC(C)=CCC/C(C)=C/CNC(=O)C[C@H]1C[C@H](C(=O)N2CCOCC2)[C@@]2(C)c3[nH]c4ccc(Cl)cc4c3CCN2C1=O	56*	51*	40	1	51*	9
N=C(N)c1ccc(N=Nc2c(O)ccc3c2[nH]c2ccccc23)cc1	98*	-3	14	11	-2	27
CCOc1cc2c3c(c1)C(C)=CC(C)(C)N3C(=O)C2=O	17	20	-24	-4	15	15
CC(=O)Nc1nc(C)c(Oc2ccc(C)cc2)c(=O)[nH]1	9	7	10	7	0	4
C/C(=N\NC(=O)c1c(C)nc2ccccn12)c1cccc([N+](=O)[O-])c1	6	14	-16	6	20	16
COc1cc2c(cc1OC)C(C1C(=O)CC(C)(C)CC1=O)N(C(=O)CCl)CC2 (centres undefined)	-5	-10	1	6	-10	0
CS(=O)(=O)c1ccc(Cl)c(NC(=O)CCN2C(=O)C3CC=CCC3C2=O)c1 (centres undefined)	-8	7	-11	-19	16	3
Cc1ccc(/C=N/n2c(C)nnc2C)o1	3	-2	13	-6	-1	-7
O=C(CCN1C(=O)/C(=C/c2ccccc2F)SC1=S)NCCc1ccc(O)cc1	45	-3	-17	8	31	-1
C=C1C(=O)OC2C1C(OC(=O)C(C)=CC)CC(=C)C1C(O)C3OC3(C)C21O (centres undefined)	26	7	-21	10	12	11
Cc1ccc(-n2ncc3c(N4CCCC(C)C4)ncnc32)c(C)c1 (centres undefined)	-329	-2	-33	-32	13	/
Nc1cc2nc3ccccc3oc-2cc1=O	-37	14	28	-13	-23	88*
COc1ccc(S(=O)(=O)N(C)c2nc3ccccc3n3c(CC(C)C)nnc23)cc1	18	-8	-8	8	-2	-14
O=C(N/N=C/c1cc(Cl)cc(Cl)c1O)c1ccncc1	43	-22	42	-4	13	64*
C[C@@H]1CN([C@@H](C)CO)C(=O)c2cc(NC(=O)Nc3ccc(F)cc3)ccc2O[C@@H]1CN(C)Cc1ccc(Oc2ccccc2)cc1	80*	44	?	-14	25	14
COc1cc(/C=C(/C(=O)O)c2ccc(-c3ccccc3)cc2)cc(OC)c1OC	27	29	-11	-2	3	3
